Source: PubChem BioAssay (NCI)
This is part of a sample that, as a whole, favours compounds with a hit. Of some 79,000 tested, about 15% had one in any assay. Activity calls are given as the source filed them. No stated cut-off is given here; in the data, active means growth inhibition above about 70%; inactive means the rest.

Key:
[1] = NCI Yeast Anticancer Drug Screen. Data for the rad50 strain (AID 155);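 further: 0% = growth of vehicle-only cultures of the same strain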; conditions: S. cerevisiae rad50 strain growth inhibition, active compounds read high
Summary of the method: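 Yeast carrying a defined DNA repair defect were exposed to test compounds, and growth was compared with vehicle-treated controls to give percent inhibition.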

[2] = NCI Yeast Anticancer Drug Screen. Data for the mec2-1 strain (AID 157); conditions: S. cerevisiae mec2-1 strain, active compounds read high
Summary of the method: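 Cells of the genetically defined mec2-1 yeast strain are incubated with test compound. Inhibition of growth is calculated against vehicle-treated controls.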

[3] = NCI Yeast Anticancer Drug Screen. Data for the sgs1 mgt1 strain (AID 161);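 further: 0% = growth of cultures given vehicle only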; conditions: S. cerevisiae sgs1 mgt1 strain, active compounds read high
Summary of the method: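 Mutant yeast exposed to compound; growth scored against vehicle-only wells.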

[4] = NCI Yeast Anticancer Drug Screen. Data for the cln2 rad14 strain (AID 165);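 further: 0% = growth equal to vehicle treated cultures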; conditions: S. cerevisiae cln2 rad14 strain, active compounds read high
Summary of the method: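 The screen exposed genetically defined yeast (cln2 rad14) to test compounds and scored growth inhibition relative to vehicle-treated controls.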

[5] = NCI Yeast Anticancer Drug Screen. Data for the bub3 strain (AID 167); conditions: S. cerevisiae bub3 mutant strain, active compounds read high
Summary of the method: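 Compounds were applied to a genetically altered yeast strain carrying a cell-cycle control defect. Growth inhibition was scored against vehicle-treated controls.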

[6] = NCI Yeast Anticancer Drug Screen. Data for the mlh1 rad18 strain (AID 175); conditions: S. cerevisiae mlh1 rad18 strain growth inhibition, active compounds read high
Summary of the method: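 Compound-treated yeast growth, normalised to vehicle controls. Strain bears defined DNA repair mutations.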

[7] = at 5.0 µM (retest, dose inferred, filed as 0.5)
[8] = at 50.0 µM (retest, dose inferred, filed as 5.0)

Measured: growth inhibition

COc1ccc(Br)c2c1CC(C(=O)O)CC2 (configuration not stated)
inactive: [1]; [7] -29% | [1]; [8] -23% | [1]; at 50.0 µM 8% | [2]; [7] -26% | [2]; [8] 26% | [2]; at 50.0 µM 4.05% | [3]; [7] -33% | [3]; [8] -22% | [3]; at 50.0 µM -10.1% | [4]; [7] 6% | [4]; [8] 6% | [4]; at 50.0 µM -17.2% | [5]; [7] -13% | [5]; [8] 13% | [5]; at 50.0 µM 11.9% | [6]; [7] -20% | [6]; [8] -19% | [6]; at 50.0 µM 2.8%

OC(CC(CC(O)(C(F)(F)F)C(F)(F)F)=NN=C(CC(O)(C(F)(F)F)C(F)(F)F)CC(O)(C(F)(F)F)C(F)(F)F)(C(F)(F)F)C(F)(F)F
inactive: [1]; [7] 41% | [2]; [7] 31% | [3]; [7] 32% | [4]; [7] 35% | [5]; [7] 37% | [6]; [7] 46% | [6]; at 50.0 µM 67.6%
active: [1]; [8] 73% | [1]; at 50.0 µM 83.7% | [2]; [8] 92% | [2]; at 50.0 µM 84.3% | [3]; [8] 88% | [3]; at 50.0 µM 78.5% | [4]; [8] 72% | [4]; at 50.0 µM 72% | [5]; [8] 81% | [5]; at 50.0 µM 82.7% | [6]; [8] 93%

[Cu+2].[O-]/N=C/c1cccc(O)c1[O-].[O-]/N=C/c1cccc(O)c1[O-]
inactive: [1]; [7] -16% | [2]; [7] -14% | [3]; [7] -14% | [4]; [7] -12% | [5]; [7] -20% | [6]; [7] -4%
active: [1]; [8] 99% | [1]; at 50.0 µM 93.8% | [2]; [8] 99% | [2]; at 50.0 µM 96.7% | [3]; [8] 99% | [3]; at 50.0 µM 96.8% | [4]; [8] 98% | [4]; at 50.0 µM 94.8% | [5]; [8] 99% | [5]; at 50.0 µM 97.7% | [6]; [8] 98% | [6]; at 50.0 µM 94%

O=C(Oc1ccc(O)c2ccccc12)c1ccccc1
active: [1]; at 50.0 µM 98.7% | [2]; at 50.0 µM 98.6% | [3]; at 50.0 µM 98.3% | [4]; at 50.0 µM 98.5% | [5]; at 50.0 µM 98.5% | [6]; at 50.0 µM 97.2%
inactive: [1]; [7] 0% | [1]; [8] 2% | [2]; [7] -3% | [2]; [8] 6% | [3]; [7] 1% | [3]; [8] -16% | [4]; [7] -7% | [4]; [8] -5% | [5]; [7] -5% | [5]; [8] 5% | [6]; [7] -7% | [6]; [8] 7%

CCc1nc(N)nc(N)c1-c1ccc(N(C)Cc2ccccc2)c([N+](=O)[O-])c1
inactive: [1]; [7] 10% | [1]; [8] -13% | [1]; at 50.0 µM 8.55% | [2]; [7] 7% | [2]; [8] 0% | [2]; at 50.0 µM 22.1% | [3]; [7] 37% | [3]; [8] 37% | [3]; at 50.0 µM 3.1% | [4]; [7] 31% | [4]; [8] 40% | [4]; at 50.0 µM 4.05% | [5]; [7] 52% | [5]; [8] 34% | [5]; at 50.0 µM 10.1% | [6]; [7] 8% | [6]; [8] -6% | [6]; at 50.0 µM 14.5%

COC(=O)c1nnn(-c2ccc(S(N)(=O)=O)cc2)c1C(=O)c1ccc(Cl)c(Cl)c1
active: [1]; [8] 98% | [1]; at 50.0 µM 98.5% | [2]; [8] 99% | [2]; at 50.0 µM 98% | [3]; [8] 99% | [3]; at 50.0 µM 98.2% | [4]; [8] 98% | [4]; at 50.0 µM 96% | [5]; [8] 99% | [5]; at 50.0 µM 94.8% | [6]; [8] 99% | [6]; at 50.0 µM 98.3%
inactive: [1]; [7] 1% | [2]; [7] 22% | [3]; [7] 20% | [4]; [7] 19% | [5]; [7] 30% | [6]; [7] 22%

Cc1ccc(C(O)CCN2CCOCC2)c(C)c1 (configuration not stated)
active: [1]; at 50.0 µM 81.5% | [3]; at 50.0 µM 78% | [4]; [8] 71% | [5]; [8] 82%
inactive: [1]; [7] 26% | [1]; [8] 69% | [2]; [7] 30% | [2]; [8] 61% | [2]; at 50.0 µM 45.1% | [3]; [7] 44% | [3]; [8] 68% | [4]; [7] 44% | [4]; at 50.0 µM 57.2% | [5]; [7] 43% | [5]; at 50.0 µM 70% | [6]; [7] 23% | [6]; [8] 65% | [6]; at 50.0 µM 69.2%

O=C1CSC(c2ccccc2O)N1c1ccc(-n2c(-c3ccccc3)nc3ccccc3c2=O)cc1 (configuration not stated)
active: [1]; [8] 78% | [3]; at 50.0 µM 72.5% | [4]; [8] 79% | [4]; at 50.0 µM 78.5% | [5]; at 50.0 µM 74.8% | [6]; [8] 81% | [6]; at 50.0 µM 75.5%
inactive: [1]; [7] 2% | [1]; at 50.0 µM 67.3% | [2]; [7] -1% | [2]; [8] 39% | [2]; at 50.0 µM 64.4% | [3]; [7] 5% | [3]; [8] 50% | [4]; [7] 29% | [5]; [7] -13% | [5]; [8] 56% | [6]; [7] 0%

COc1ccc(C2=C/C(=C3\C(=O)Oc4ccccc4C3=O)SS2)cc1
inactive: [1]; [7] 0% | [1]; [8] 32% | [1]; at 50.0 µM -5.95% | [2]; [7] -2% | [2]; [8] 7% | [2]; at 50.0 µM -1.6% | [3]; [7] 2% | [3]; [8] 50% | [3]; at 50.0 µM -3.75% | [4]; [7] 1% | [4]; [8] 36% | [4]; at 50.0 µM 38.5% | [5]; [7] 3% | [5]; [8] 24% | [5]; at 50.0 µM -3.75% | [6]; [7] -2% | [6]; [8] 32% | [6]; at 50.0 µM 1.2%
